Screening results: PubChem BioAssay, National Center for Advancing Translational Sciences (NCATS)
Sampled rows, rich in hits. Any-hit rate of the full collection: about 3.8%.
A549 tox – A549 cytotoxicity, counter-screen for Nrf2 inhibitors. A549 ARE-Fluc cells, CellTiter-Fluor viability, 18-24 h. actives 0.16% (n = 390,000). Potency, µM (titrated, usually from 46 µM), for inactives: at the highest dose activity change, negative = cytotoxicity, most hits filed as inhibitors; note: potency is the fitted concentration of half-maximal effect; % is set by controls: 0 for no effect and ±100 for the full control effect
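Cytotoxicity counterscreen: CellTiter-Fluor fluorescence was measured in A549 ARE_Fluc cells after 18-24 h of compound exposure in a concentration series. The subsequent BugLite luminescent read reports ARE-luciferase activity.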
Nrf2 activator – Nrf2 pathway activation | AREc32 ARE-luciferase reporter (MCF7-derived line), luminescence, 24 h | Potency, µM (doses to about 46.1 µM), for the others: top-dose activation, most hits filed as activators | actives 0.31% (n = 410,000) | AID 624171; note: potency is the fitted concentration of half-maximal effect; % of control where 0% means no effect; nearly all actives have a fitted effect of over 65% in size
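Steps: seed AREc32_Fluc cells (1000/well, 5% FBS OPTI-MEM); incubate overnight at 37 deg C; add 23 nL compound; incubate 24 hr; add Steady-Glo; hold 30 min RT; read luminescence.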
mIDH1 inhibitor – inhibitors of human mutant IDH1 R132H. actives 0.093% (n = 390,000). AID 602179. O75874. IDH1-R132H enzyme, NADPH consumption, diaphorase/resazurin fluorescence. Potency, µM (series often up to 76.6 µM), without a hit: at the highest dose activity change, negative = inhibition, most hits filed as inhibitors; note: potency is the fitted concentration of half-maximal effect; % is set by controls: 0 for no effect and ±100 for the full control effect; nearly all actives have a fitted effect of over 65% in size
Target sequence (O75874 whole entry R132H, stated change not applied): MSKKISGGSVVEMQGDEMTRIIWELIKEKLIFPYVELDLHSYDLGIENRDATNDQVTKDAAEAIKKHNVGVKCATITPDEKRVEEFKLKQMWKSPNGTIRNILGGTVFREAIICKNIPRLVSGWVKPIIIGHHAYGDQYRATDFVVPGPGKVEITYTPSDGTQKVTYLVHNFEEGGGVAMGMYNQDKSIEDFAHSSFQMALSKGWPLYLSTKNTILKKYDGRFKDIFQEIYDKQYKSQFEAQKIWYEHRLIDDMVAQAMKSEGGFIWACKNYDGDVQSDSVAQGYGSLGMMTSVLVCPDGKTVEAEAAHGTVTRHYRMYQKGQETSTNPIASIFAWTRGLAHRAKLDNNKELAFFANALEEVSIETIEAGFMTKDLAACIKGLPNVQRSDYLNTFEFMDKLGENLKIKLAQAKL
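IDH1-R132H (0.5 ug/mL dispensed) in pH 7.5 Tris buffer was preincubated 30 min with compound, then given a substrate mix of 0.016 mM NADPH and 2 mM alpha-KG for 80 min at room temperature; remaining NADPH was read by diaphorase/resazurin fluorescence.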
ELG1 DNA repair – blocks ELG1-dependent DNA repair in HEK293T cells | HEK293T ELG1-luciferase reporter, luminescence, 16 h; DNA damage induced by 5-fluorouridine | Potency, µM (titrated, usually from 46.1 µM), for inactives: top-dose activity change, negative = inhibition, hits mostly inhibitors | actives 2.3% (n = 330,000); note: potency is the fitted concentration of half-maximal effect; % is set by controls: 0 for no effect and ±100 for the full control effect; nearly all actives have a fitted effect of over 55% in size
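In this reporter screen, reduction of luminescence relative to DMSO vehicle indicated activity. Compounds and 5-fluorouridine were added together to 2,000 cells per well, incubated for 16 hr at 37 °C, then developed with ONE-Glo.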
Nrf2 inh – blocks Nrf2 signaling; actives 2.1% (n = 360,000); Potency, µM (top dose mostly 46 µM), without a hit: at the top dose activity change, negative = inhibition, most hits filed as inhibitors; A549 ARE-Fluc reporter, luciferase luminescence, 18-24 h; note: potency is the fitted concentration of half-maximal effect; % is set by controls: 0 for no effect and ±100 for the full control effect; nearly all actives have a fitted effect of over 60% in size
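Concentration-response testing used A549 ARE_Fluc cells at 5000 cells/well. Following an 18-24 h compound incubation, viability was read by fluorescence (Ex 405/Em 525) and luciferase output by luminescence.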
IDH1 autofl – autofluorescence interference, mutant IDH1 hit counter-screen | shares compounds with mIDH1 inhibitor | Resorufin detection reagent fluorescence interference, cell-free | inhibition of signal, % at 51.2 µM | 750 tested, under 10 active | AID 623980;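 note: 0% = wells with normal resorufin and full inhibition = wells lacking resorufin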
WT IDH1 inh – inhibits human wild-type IDH1, mutant selectivity check; shares compounds with mIDH1 inhibitor; WT IDH1 enzyme, NADPH diaphorase/resazurin fluorescence; Potency, µM (series often up to 115 µM), without a hit: at the top dose activity change, negative = inhibition, most hits filed as inhibitors; actives 9% (n = 750); AID 623995;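 note: potency is the fitted concentration of half-maximal effect; 0% = full WT IDH1 enzyme control and full inhibition = no enzyme wells; nearly all actives have a fitted effect of over 55% in size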
Target sequence (O75874 whole entry, looked up): as the sequence (O75874 whole entry R132H, stated change not applied) above, with H132R counted along it
mIDH1 confirm – confirmation of human mutant IDH1 inhibitors | shares compounds with mIDH1 inhibitor | AID 624002 | actives 83% (n = 750) | IDH1 R132H enzyme, NADPH diaphorase/resazurin fluorescence | Potency, µM (top dose mostly 76.6 µM), inactives show top-dose activity change, negative = inhibition, actives largely listed as inhibitors; note: potency is the fitted concentration of half-maximal effect; nearly all actives have a fitted effect of over 50% in size
The depositor's hits bear a star. Calls come from the whole dose curve; as a rule, active = well fitted curve in the direction sought with a large enough effect; inconclusive = small, poorly fitted or top-dose-only effect, or another doubt; inactive = no such curve, though single readings can be large; an effect the other way counts as inactive or inconclusive.

`C=CCn1c(SCC(N)=O)nnc1-c1cccc(Br)c1` gave A549 tox -0.1%, Nrf2 activator 0.3%, mIDH1 inhibitor -1.1% and ELG1 DNA repair -16.0%.
Screening Cc1cc(C)cc(N(C(=O)Cc2cccs2)C(C(=O)NC2CCCCC2)c2ccccn2)c1 (stereo not drawn) returned A549 tox -15.3%, Nrf2 activator -0.2%, mIDH1 inhibitor inconclusive, ELG1 DNA repair -3.0%, Nrf2 inh -14.0%, IDH1 autofl 2.6, WT IDH1 inh 10.1% and mIDH1 confirm 14.1µM*.
Screening Cc1cc(Nc2cccc(Br)c2)n2c(nc3ccccc32)c1C#N returned A549 tox -7.3%, Nrf2 activator 0.1%, mIDH1 inhibitor 9.9% and Nrf2 inh 2.8%.
For Cc1cccc(N(C(=O)CCC(=O)Nc2cc(C)on2)C(C(=O)NC2CCCC2)c2ccccc2)c1 (stereo not drawn) the results were A549 tox -6.4%, Nrf2 activator -0.5%, mIDH1 inhibitor 44.7µM*, ELG1 DNA repair -0.5%, Nrf2 inh 6.7%, IDH1 autofl 3.2, WT IDH1 inh 2.8% and mIDH1 confirm 20µM*.
Cc1sc(-c2cc3c([nH]c2=O)CC(c2ccccc2)CC3=O)nc1-c1ccc(Cl)cc1 (stereo not drawn) was read as A549 tox -1.9%, Nrf2 activator -0.3%, mIDH1 inhibitor -10.2% and Nrf2 inh inconclusive.
Screening Cc1ccc(C)c2c1c1ccccc1n2C returned A549 tox -4.7%, Nrf2 activator 2.4%, mIDH1 inhibitor 1.4%, ELG1 DNA repair -8.1% and Nrf2 inh 0.4%.
For Cc1c(C)c2c(OCC(=O)O)cc3c(c2oc1=O)CCC(C)(C)O3 the results were A549 tox -5.4%, Nrf2 activator 0.2%, mIDH1 inhibitor inconclusive, ELG1 DNA repair -0.2%, Nrf2 inh -14.7%, IDH1 autofl 0.7, WT IDH1 inh inconclusive and mIDH1 confirm 17.8µM*.
For Cc1ccccc1C(C(=O)NC1CCCC1)N(C(=O)Cc1cccs1)c1ccc2c(c1)OCCO2 (stereo not drawn) the results were A549 tox -10.0%, Nrf2 activator 3.1%, mIDH1 inhibitor 6.56µM*, ELG1 DNA repair -1.0%, Nrf2 inh inconclusive, IDH1 autofl 3.4, WT IDH1 inh -0.3% and mIDH1 confirm 3.98µM*.
For Cc1cc(C)cc(OCCSc2nc(-c3ccc(C(C)(C)C)cc3)nc3cc(=O)[nH]n23)c1 the results were A549 tox -6.3%, Nrf2 activator -0.2%, mIDH1 inhibitor inconclusive, Nrf2 inh -17.7%, IDH1 autofl -4.7, WT IDH1 inh inconclusive and mIDH1 confirm 25.1µM*.
`COc1ccc(CCNC(=O)COc2ncnc3cc([N+](=O)[O-])ccc23)cc1` gave A549 tox 0.6%, Nrf2 activator -0.4%, mIDH1 inhibitor -20.0%, ELG1 DNA repair -17.3% and Nrf2 inh -5.1%.
